Bioassay records as filed in PubChem.
Most compounds without a hit are left out; they make up all but 6.9% or so of the library.
HCV NS3h FP = hepatitis C NS3 helicase inhibition, primary screen; NS3h Cy5-dT15 DNA binding, fluorescence polarization; 16,000 tested, 1.6% active; inhibition, % at 100 µM;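 active = inhibition above the average over every tested compound plus 3 SD, cut at about 40% in these data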
Cy5 interf NS3h = Cy5 fluorescence interference, HCV helicase counter-screen; AID 720488; fluorescence interference ratio at 100 µM; Cy5-dT15 DNA with NS3h; actives lie on both sides; signal over control mean, under 1 quenches; 16,000 tested, 6% active;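 active = compound fluorescence over control fluorescence at most 0.8, a quencher, or at least a set upper limit, an enhancer; inactive = ratio between 0.8 and the set upper limit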
Of the large screens only hits and unclear results are named; the others gave an inactive call.

CCC(CO)Nc1cc(Cl)ccc1[N+](=O)[O-] (stereo not given)	Cy5 interf NS3h 0.69
CCCN(CCC)C(=O)c1c(NC(=O)c2cccs2)sc2c1CCCCC2	Cy5 interf NS3h 0.67
CC(O)c1cccc(NC(=O)c2cc3n(n2)C(C(F)(F)F)CC(c2ccc(F)cc2)N3)c1 (stereo not given)	none
CCN1C(=O)/C(=C\c2ccccc2OCCOc2cccc(OC)c2)SC1=S	none
S=C(NCCOCCOCCNC(=S)Nc1ccccc1)Nc1ccccc1	none
COc1cc(OC)cc(C(=O)Nc2c(C)cc(Br)cc2C)c1	none
COC(=O)C1=C(C)N(c2ccc(OC)cc2)C(=O)/C1=C\c1ccc(O)cc1	none
O=[N+]([O-])c1ccc(C=Nc2ccc(Cl)c([N+](=O)[O-])c2)s1	none
O=C(Nc1ccc(N2CCOCC2)cc1)c1ccc2c(c1)OCCO2	none
Cn1c(=O)cc(-c2ccccc2)c2ccccc21	Cy5 interf NS3h 0.69
COc1ccc2c(c1[N+](=O)[O-])CCC/C2=N\OC(=O)c1ccccc1SC	Cy5 interf NS3h 0.63
CCOC(=O)CC(O)(c1ccccc1)C(F)(F)C(F)F (stereo not given)	Cy5 interf NS3h 0.75
O=C(/C=C/c1ccccc1)NC(=S)Nc1cccc(C(F)(F)F)c1	none
CCOc1ccc(Cc2c(O)nc(N)[nH]c2=O)cc1	none
COc1ccc(-c2nc(-c3ccc(O)cc3)[nH]c2-c2ccc(OC)cc2)cc1	Cy5 interf NS3h 0.727
COc1ccc(-c2nnc(Nc3ccc(C)cc3)c3ccccc23)cc1	none
Clc1ccc(-c2nc(-c3cccnc3)no2)c(Cl)c1	none
Cc1ccc(C(=O)O/N=C(/N)c2ccc(Cl)cc2)cc1[N+](=O)[O-]	none
Cc1cc(C)cc(NC(=O)c2ccc(F)cc2)c1	none
C/C(=N/N=C1\NC(=O)C(CC(=O)Nc2ccc(Cl)cc2Cl)S1)c1ccc(Cl)cc1 (stereo not given)	none
O=C(Nc1ccc(Cl)cc1)C1CC1(c1ccccc1)c1ccccc1 (stereo not given)	none
Cc1ccc(S(=O)(=O)N=Nc2c(O)[nH]c3ccc(Br)cc23)cc1C	none
Cc1nc(-c2ccccc2)c2c(=O)cc[nH]c2n1	none
CCOc1ccc(-c2cc(C)n3nc(C(N)=O)cc3n2)cc1	Cy5 interf NS3h 0.626
O=C(/C=C/c1ccco1)NCc1ccc2c(c1)OCO2	none
O=C1S/C(=C\c2cccs2)C(=O)N1c1ccccc1	Cy5 interf NS3h 0.637
CC(=O)c1ccc(NC(=O)c2cc3nc(-c4ccc(Br)cc4)cc(C(F)(F)F)n3n2)cc1	Cy5 interf NS3h 0.781
COc1ccc(N2C(=O)C3C4c5ccccc5C(C)(c5ccccc54)C3C2=O)cc1 (stereo not given)	none
COc1ccc(NC(=O)c2ccc(Cl)cc2)cc1Cl	none
CC1=C(C(=O)OC(C)C)C(c2ccsc2)C2=C(CCCC2=O)N1 (stereo not given)	none
O=[N+]([O-])c1cc(NS(=O)(=O)Cc2ccccc2)ccc1F	Cy5 interf NS3h 0.63
COc1cccc(NC(=O)CSc2nc3ccccc3o2)c1	Cy5 interf NS3h 0.67
CC(=O)c1ccc(NC(=S)NC(NC(=O)c2ccc(Cl)cc2Cl)C(Cl)(Cl)Cl)cc1 (stereo not given)	none
O=C(CCCN1C(=O)c2ccccc2C1=O)Nc1ccccc1C(=O)N1CCOCC1	none
c1cncc(-c2noc(C3CCCCC3)n2)c1	none
O=C1c2ccccc2C(=O)C1(Nc1ccc(F)cc1)c1ccccc1	none
Cc1c(NC(=O)c2cc3n(n2)C(C(F)(F)F)CC(c2ccc(Cl)c(Cl)c2)N3)c(=O)n(-c2ccccc2)n1C (stereo not given)	none
Cc1[nH]nc2c1C(c1cc(Br)cs1)C(C#N)=C(N)O2 (stereo not given)	Cy5 interf NS3h 1.2
COC(=O)c1ccc(NC(=O)CSC(N)=O)cc1	none
COc1ccc(CC(=O)Nc2ccc(C)c(NC(=O)c3ccccc3)c2)cc1OC	none
Cc1cc(C)c(/C=N\O)c(C)c1/C=N\O	Cy5 interf NS3h 0.69
CC1CCN(Cn2[nH]c(=O)ccc2=O)CC1	none
COC(=O)c1cc2nc(-c3ccc(Br)cc3)cc(C(F)(F)F)n2n1	none
CN(Cc1ccccc1)C(=O)c1nn2c(C(F)(F)F)cc(-c3ccccc3)nc2c1Cl	Cy5 interf NS3h 0.61
O=C(Nc1ccc2c(c1)oc1ccccc12)c1cccc2ccccc12	none
CC(=O)Nc1ccc(NC(=O)c2ccc(Cl)c(Cl)c2)cc1	Cy5 interf NS3h 1.24
Cc1ccc[n+](CC(=O)c2ccc(-c3ccccc3)cc2)c1	none
CC(C)CN1C(=O)c2ccc(C(=O)Nc3c[nH]c(=O)[nH]c3=O)cc2C1=O	Cy5 interf NS3h 0.66
Cc1ccc(N2C(=O)CC(NC3CCN(Cc4ccccc4)CC3)C2=O)cc1 (stereo not given)	Cy5 interf NS3h 1.3
CN(C)c1ccc(NC(=O)c2ccc(Cl)cc2)cc1	none
Nc1cc[n+](CC(=O)c2ccccc2)cc1	Cy5 interf NS3h 0.77
O=C(NCCCN1CCOCC1)c1nn2c(c1Br)NC(c1cccs1)CC2C(F)(F)F (stereo not given)	Cy5 interf NS3h 0.71
Ic1cccc(/C=N\n2cnnc2)c1	none
N/C(=N/OC(=O)c1cccc(Br)c1)c1ccc(Cl)cc1	none
Cc1cc(NC(=O)c2ccc(Cl)c([N+](=O)[O-])c2)ccc1Br	none
O=C1C2C3CCC(O3)C2C(=O)N1c1ccccn1 (stereo not given)	none
COc1ccc(N2C(=O)c3ccccc3NC2c2cccc(F)c2)cc1 (stereo not given)	none
CCOc1cc(C=O)cc(I)c1OCc1ccccc1Cl	Cy5 interf NS3h 0.642
O=C(COc1ccc([N+](=O)[O-])cc1)Nc1ccc2oc(-c3ccccc3F)nc2c1	none
NC1=NC(=O)/C(=C\c2ccccc2Cl)S1	none
O=C(c1nn2c(c1Cl)NC(c1ccccc1)CC2C(F)(F)F)N1CCN(c2ccc(F)cc2)CC1 (stereo not given)	none
Cc1ccc(-c2nc3ccccc3o2)cc1NC(=S)NC(=O)/C=C/c1ccccc1	none
Cc1ccc2nsnc2c1NC(=O)c1ccc(-c2cccc([N+](=O)[O-])c2)o1	none
CC(NC(=O)C12CC3CC(CC(C3)C1)C2)C(=O)Nc1ccc(S(=O)(=O)Nc2nccs2)cc1 (stereo not given)	none
O=C(Nc1ccc2ccccc2c1)c1ccc(-c2cccc(Cl)c2)o1	none
CCOC(=O)C1=C(C)N=c2s/c(=C\c3sccc3C)c(=O)n2C1c1cc(OC)ccc1OC (stereo not given)	none
CC(=C\c1ccccc1)/C=C1/SC(=O)N(c2ccc(Cl)cc2)C1=O	Cy5 interf NS3h 0.78
COC(=O)C1=C(C)N=c2s/c(=C/c3ccc(OC)cc3OC)c(=O)n2C1c1cccs1 (stereo not given)	none
O=C(/C=C/c1cccc([N+](=O)[O-])c1)Nc1ccc2oc(-c3ccccc3F)nc2c1	Cy5 interf NS3h 0.78
Cn1cc(/C=C/C(=O)c2ccc(Cl)cc2)c2ccccc21	none
O=C1NN(c2ccccc2)C(=O)/C1=C/c1cccc(Cl)c1Cl	HCV NS3h FP 47.1
O=C(CSc1nnc(-c2ccc(Br)cc2)o1)NCc1ccccc1	none
Cc1ccc(C(=O)CCNc2ccc(C)c(C)c2)o1	none
O=C(O)CSCc1cccc([N+](=O)[O-])c1	Cy5 interf NS3h 0.7
Cc1ccc(C(=O)CC2(O)C(=O)N(C)c3ccccc32)cc1 (stereo not given)	none
O=C(Nc1cccc(Cl)c1)c1cc2nc(-c3ccc4c(c3)OCO4)cc(C(F)(F)F)n2n1	Cy5 interf NS3h 0.67
